The source made the active and inactive calls.
Experiments:
[1] = optical density shifts of acrAB sulA E. coli – strain DRC41, OD650, 48 h, E. coli filamentation inducer project, primary screen (AID 1152); conditions: higher = more signal, called active from +8 up or from −8 down;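 also: E. coli MC1000 strain DRC41 lacking acrAB efflux pump and sulA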
[2] = probe aLefty1 binding on compound microarray – biochemical, small-molecule microarray, 635/667 nm fluorescence, primary screen (AID 1153); conditions: higher = more signal;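 also: score merges spot fluorescence with signal-to-noise ratio from the scanned slide images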
[3] = plasmodial surface anion channel blockers, osmotic lysis – cell-based, P. falciparum Indochina, OD700, 1 h, primary screen (AID 1154); conditions: P. falciparum Indochina infected RBC osmotic lysis, higher = more signal, called active from +8 up or from −8 down
[4] = plasmodial surface anion channel blockers, osmotic lysis – cell-based, P. falciparum Indochina, OD700, 2 h, primary screen (AID 1155);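 also: lysis reports solute entry through the parasite surface anion channel PSAC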; conditions: P. falciparum Indochina infected erythrocytes, higher = more signal, called active from +8 up or from −8 down
[5] = changes in parasitized red cell lysis, either direction – P. falciparum Indochina, OD700, 3 h, PSAC antagonist project, primary screen (AID 1156); conditions: P. falciparum-infected erythrocytes, osmotic lysis, higher = more signal, called active from +8 up or from −8 down
[6] = plasmodial surface anion channel blockers, osmotic lysis – cell-based, P. falciparum Indochina, OD700, 18 h, primary screen (AID 1157); conditions: P. falciparum Indochina infected erythrocytes, osmotic lysis OD700, 18 h; higher = more signal, called active from +8 up or from −8 down
[7] = S6 kinase pathway phospho-S6 level changes – cell-based, A549, cytoblot, luminescence, serum-stimulated, primary screen (AID 1158); conditions: 5 h, higher = more signal;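 also: serum-stimulated A549 lung adenocarcinoma cells; signal is phosphorylated S6 detected by cytoblot immunostaining with HRP secondary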
[8] = molecular target: NADPH oxidase 2 (Homo sapiens) (UniProt P04839); assay: compounds shifting NOX2 Amplex Red fluorescence – cell-based, HEK293-NOX2, PMA-stimulated, NOX inhibitor project, primary screen (AID 1159); conditions: 45 min, higher = more signal, called active from +8 up or from −8 down; also: test concentration not given here
[9] = molecular target: NADPH oxidase 4 (Homo sapiens) (UniProt Q9NPH5); assay: compounds shifting NOX4 Amplex Red fluorescence – cell-based, HEK293-NOX4, tetracycline-induced, NOX inhibitor project, primary screen (AID 1160); conditions: HEK293-NOX4, Amplex Red H2O2 fluorescence, 45 min; higher = more signal, called active from +8 up or from −8 down
[10] = molecular target: NADPH oxidase 5 (Homo sapiens) (UniProt Q96PH1); assay: compounds shifting NOX5 Amplex Red fluorescence – cell-based, HEK293-NOX5, NOX inhibitor project, primary screen (AID 1161); conditions: HEK293-NOX5, ionomycin, 45 min, higher = more signal
NADPH oxidase 5 (Homo sapiens), sequence (Q96PH1 whole entry, looked up): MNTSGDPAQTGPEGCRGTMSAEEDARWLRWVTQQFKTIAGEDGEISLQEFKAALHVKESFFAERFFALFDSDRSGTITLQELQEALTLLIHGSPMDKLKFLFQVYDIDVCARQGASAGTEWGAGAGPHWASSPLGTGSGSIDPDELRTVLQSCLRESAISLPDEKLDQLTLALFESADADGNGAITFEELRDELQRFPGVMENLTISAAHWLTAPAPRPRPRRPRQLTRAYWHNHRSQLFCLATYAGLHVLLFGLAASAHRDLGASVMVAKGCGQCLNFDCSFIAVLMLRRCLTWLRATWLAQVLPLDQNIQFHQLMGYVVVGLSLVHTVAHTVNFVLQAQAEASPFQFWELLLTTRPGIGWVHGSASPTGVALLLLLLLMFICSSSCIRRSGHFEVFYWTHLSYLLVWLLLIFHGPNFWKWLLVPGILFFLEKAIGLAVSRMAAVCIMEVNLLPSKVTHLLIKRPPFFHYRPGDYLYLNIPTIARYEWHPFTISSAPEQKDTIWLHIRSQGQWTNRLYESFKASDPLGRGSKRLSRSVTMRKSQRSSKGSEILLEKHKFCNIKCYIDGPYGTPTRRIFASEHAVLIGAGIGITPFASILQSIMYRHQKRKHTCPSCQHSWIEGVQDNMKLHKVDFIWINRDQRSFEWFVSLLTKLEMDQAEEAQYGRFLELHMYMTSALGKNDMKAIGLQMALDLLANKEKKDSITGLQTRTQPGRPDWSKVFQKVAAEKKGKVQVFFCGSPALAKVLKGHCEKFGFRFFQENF

NADPH oxidase 2 (Homo sapiens), sequence (P04839 whole entry, looked up): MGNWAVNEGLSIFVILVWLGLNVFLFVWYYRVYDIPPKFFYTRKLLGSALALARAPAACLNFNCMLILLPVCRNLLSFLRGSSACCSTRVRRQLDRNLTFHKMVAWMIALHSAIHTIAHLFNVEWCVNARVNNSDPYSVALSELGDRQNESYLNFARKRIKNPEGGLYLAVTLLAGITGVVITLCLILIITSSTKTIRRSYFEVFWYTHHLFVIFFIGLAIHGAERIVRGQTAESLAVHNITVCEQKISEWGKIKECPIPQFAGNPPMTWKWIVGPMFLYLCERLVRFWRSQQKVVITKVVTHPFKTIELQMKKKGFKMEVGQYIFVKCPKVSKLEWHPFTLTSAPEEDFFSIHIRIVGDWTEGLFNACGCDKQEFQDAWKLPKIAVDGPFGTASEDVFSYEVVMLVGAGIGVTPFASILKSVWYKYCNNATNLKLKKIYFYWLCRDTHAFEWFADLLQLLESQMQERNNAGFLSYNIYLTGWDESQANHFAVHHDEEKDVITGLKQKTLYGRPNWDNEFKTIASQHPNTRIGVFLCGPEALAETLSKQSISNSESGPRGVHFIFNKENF
NADPH oxidase 4 (Homo sapiens), sequence (Q9NPH5 whole entry, looked up): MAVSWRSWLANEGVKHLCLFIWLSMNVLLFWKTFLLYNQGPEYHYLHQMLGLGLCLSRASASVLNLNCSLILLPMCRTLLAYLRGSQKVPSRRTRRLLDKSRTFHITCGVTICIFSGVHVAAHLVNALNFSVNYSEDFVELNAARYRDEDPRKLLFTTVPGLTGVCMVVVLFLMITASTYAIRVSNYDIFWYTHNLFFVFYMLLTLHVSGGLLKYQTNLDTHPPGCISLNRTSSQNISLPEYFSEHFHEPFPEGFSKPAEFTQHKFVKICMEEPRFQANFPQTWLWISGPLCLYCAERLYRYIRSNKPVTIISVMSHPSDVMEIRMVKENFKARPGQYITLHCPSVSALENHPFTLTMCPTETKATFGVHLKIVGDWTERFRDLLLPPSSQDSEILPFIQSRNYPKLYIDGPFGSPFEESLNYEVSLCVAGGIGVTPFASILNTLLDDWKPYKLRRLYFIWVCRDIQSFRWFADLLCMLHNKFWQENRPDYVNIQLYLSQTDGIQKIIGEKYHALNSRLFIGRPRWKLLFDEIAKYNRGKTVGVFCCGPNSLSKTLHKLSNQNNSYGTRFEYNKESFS

Row | SMILES | z-score [1] | composite z-score [2] | z-score [3] | z-score [4] | z-score [5] | z-score [6] | z-score [7] | z-score [8] | z-score [9] | z-score [10]
1 | CCOC(=O)[C@H]1C/C=C/C[C@H](C(=O)OCC)C(=O)O[C@H]2[C@@H](OC)O[C@H](CO)[C@@H](OC(=O)Nc3cccc(F)c3)[C@@H]2OC1=O | 0.0021 (inactive) | 1.53 | 4.53 (inactive) | 1.81 (inactive) | -2.04 (inactive) | 1.61 (inactive) | -0.0707 | -2.12 (inactive) | -0.389 (inactive) | -1.22
2 | C=CCOC(=O)[C@H]1[C@@H]2C(=O)O[C@@H](c3ccccc3)[C@@H](c3ccccc3)N2[C@@H](c2ccc(OCCOC(=O)[C@H]3C[C@H]4C(=O)N5CCC[C@H]5C(=O)N4[C@H]3c3ccc(O)cc3)cc2)[C@]12C(=O)Nc1ccc(I)cc12 | 0.917 (inactive) | 1.99 | 0.234 (inactive) | -0.588 (inactive) | -1.27 (inactive) | -1.39 (inactive) | 0.555 | -1.32 (inactive) | -1.09 (inactive) | -0.351
3 | C=C(COC)/C(=C/C[C@@H](OC(C)=O)c1ccc(CO)o1)c1cnc2ccccc2c1 | 0.876 (inactive) | 0.233 | 4.44 (inactive) | 0.759 (inactive) | 1.56 (inactive) | 0.307 (inactive) | 0.0933 | 0.299 (inactive) | -2.98 (inactive) | -1.25
4 | CN1C(=O)C2C=CC(C(O)c3cccs3)N(Nc3ccccc3)C2C1=O (stereo not given) | -1.6 (inactive) | 0.206 | -0.203 (inactive) | 0.65 (inactive) | -0.109 (inactive) | 0.731 (inactive) | -1.19 | -2 (inactive) | -4.89 (inactive) | -3.11
5 | COC(=O)[C@@]1(Cc2ccc(F)cc2)[C@@H]2[C@@H](CC(=O)[C@H]2CC(=O)C(=O)N(C)C)CN1C(=O)c1ccccc1 | -1.78 (inactive) | 0.334 | 2.32 (inactive) | 0.723 (inactive) | 0.806 (inactive) | 0.961 (inactive) | -0.761 | 0.366 (inactive) | -0.21 (inactive) | 0.256
6 | [N-]=[N+]=NCc1ccccc1[C@H]1OC(c2ccc(OCCCO)cc2)=N[C@@]1(Cc1ccccc1)C(=O)NCc1ccccc1 | 0.336 (inactive) | 0.22 | 27.6 (active) | 23.5 (active) | 1.96 (inactive) | 1.77 (inactive) | -0.669 | 1.08 (inactive) | 0.113 (inactive) | -0.549
7 | C=CCNC(=O)[C@@H]1[C@H]2C(=O)O[C@H](c3ccccc3)[C@H](c3ccccc3)N2[C@H](c2ccc(OCCO)cc2)[C@@]12C(=O)Nc1ccc(C#Cc3ccc(OC)cc3)cc12 | 0.411 (inactive) | 0.498 | 3.18 (inactive) | 1.46 (inactive) | 0.931 (inactive) | 0.677 (inactive) | 0.278 | 1.04 (inactive) | -1.11 (inactive) | 0.959
8 | COc1cc(CO)cc(I)c1O[C@H]1C=C(C(=O)NCCO)C[C@@H](N(CCN2CCOCC2)C(=O)C2CCOC2)[C@@H]1O (stereo not given in full) | 3.66 (inactive) | -0.319 | 8.79 (active) | 1.59 (inactive) | 1.89 (inactive) | 0.427 (inactive) | 0.432 | -0.568 (inactive) | 1.29 (inactive) | 0.233
9 | C=C[C@H](COC(C)=O)N(C(=O)OC(C)(C)C)S(=O)(=O)c1ccc(Br)cc1 | 1.34 (inactive) | 0.312 | 0.874 (inactive) | -0.141 (inactive) | -0.301 (inactive) | 0.0544 (inactive) | 0.314 | 0.406 (inactive) | 0.356 (inactive) | -0.772
10 | C=CCC(OC(C)=O)[C@@H]1[C@@H](N(Cc2ccc(-c3cccc(C(F)(F)F)c3)o2)C(=O)c2ccc(-c3ccccc3)cc2)c2cc(OCCCO)ccc2N1C(=O)c1ccc(-c2ccccc2)cc1 (stereo not given in full) | -0.894 (inactive) | -0.169 | 0.566 (inactive) | 0.434 (inactive) | 0.0785 (inactive) | 0.508 (inactive) | 0.0635 | -1.27 (inactive) | -1.05 (inactive) | 0.713
11 | CCCC=C(CCC)[C@@H](NC(=O)Oc1ccc(F)cc1)c1ccc(C(=O)OC)cc1 | -0.755 (inactive) | 0.221 | 0.454 (inactive) | 1.34 (inactive) | -1.54 (inactive) | 1.35 (inactive) | 0.298 | -0.395 (inactive) | -1.17 (inactive) | -0.592

Reference: PubChem BioAssay
